# Laboratory results published in PMC7862700, “An all-to-all approach to the identification of sequence-specific readers for epigenetic DNA modifications on cytosine”.
# Legend:
# Experiment in all cases: DAPPL (digital affinity profiling via proximity ligation, sequencing); 10 mM Tris-HCl pH 7.5, 50 mM NaCl, 1 mM DTT, 4% glycerol, room temperature, 30 min; GST-TFs on glutathione beads, 16-mer random dsDNA library, 0.1% formaldehyde crosslink after washing; high values mean tight binding
# FLI1 = target: T1, FLI1 (Homo sapiens, UniProt Q01543 1-452); conditions: protein: recombinant; tags: N-terminal GST; dsDNA, one strand shown
# T1 sequence: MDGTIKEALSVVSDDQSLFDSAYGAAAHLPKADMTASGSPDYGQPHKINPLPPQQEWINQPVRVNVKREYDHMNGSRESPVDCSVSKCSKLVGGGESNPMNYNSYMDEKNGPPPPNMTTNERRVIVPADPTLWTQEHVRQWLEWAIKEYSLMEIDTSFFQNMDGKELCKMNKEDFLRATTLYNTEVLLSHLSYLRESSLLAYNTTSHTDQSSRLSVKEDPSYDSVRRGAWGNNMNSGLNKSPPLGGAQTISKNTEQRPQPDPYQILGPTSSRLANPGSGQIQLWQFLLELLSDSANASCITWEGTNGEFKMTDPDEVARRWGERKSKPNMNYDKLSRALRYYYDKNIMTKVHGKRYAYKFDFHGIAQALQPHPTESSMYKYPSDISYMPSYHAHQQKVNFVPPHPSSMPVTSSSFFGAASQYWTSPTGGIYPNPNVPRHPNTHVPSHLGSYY
# In short: (§1)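 Beads coated with glutathione captured GST-fused human transcription factors that had been expressed in yeast, and the factors were then given DNA barcodes and pooled with a tag-only sample. The pools were incubated with 200 nmole of a random double-stranded 16-mer DNA library in Tris/NaCl/DTT/glycerol buffer for 30 min at room temperature, washed, crosslinked with 0.1% formaldehyde and proximity-ligated with BsaI/T4 ligase at 37 °C for 1 h. PCR amplification and Illumina NextSeq500 sequencing came last. Binding signal is each hexamer's read frequency for a factor divided by its frequency for the tag-only sample.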
# ELK1 = target: T2, ELK1 (Homo sapiens, UniProt P19419 1-428); conditions: protein: recombinant; tags: N-terminal GST; dsDNA, one strand shown
# T2 sequence: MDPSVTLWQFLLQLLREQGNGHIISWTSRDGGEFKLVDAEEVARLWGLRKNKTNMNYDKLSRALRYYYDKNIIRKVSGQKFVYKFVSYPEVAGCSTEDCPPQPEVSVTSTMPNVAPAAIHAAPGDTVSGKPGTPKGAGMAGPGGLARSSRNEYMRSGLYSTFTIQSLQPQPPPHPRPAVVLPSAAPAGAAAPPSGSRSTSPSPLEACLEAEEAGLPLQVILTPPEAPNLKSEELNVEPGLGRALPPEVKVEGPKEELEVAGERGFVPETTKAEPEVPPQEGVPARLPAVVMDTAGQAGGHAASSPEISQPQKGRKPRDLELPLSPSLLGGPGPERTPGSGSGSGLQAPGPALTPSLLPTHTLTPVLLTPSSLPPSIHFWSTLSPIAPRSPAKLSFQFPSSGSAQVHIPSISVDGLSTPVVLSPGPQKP
# In short: as §1
# GABPA = target: T3, GABPA (Homo sapiens, UniProt Q06546 1-454); conditions: protein: recombinant; tags: N-terminal GST; dsDNA, one strand shown
# T3 sequence: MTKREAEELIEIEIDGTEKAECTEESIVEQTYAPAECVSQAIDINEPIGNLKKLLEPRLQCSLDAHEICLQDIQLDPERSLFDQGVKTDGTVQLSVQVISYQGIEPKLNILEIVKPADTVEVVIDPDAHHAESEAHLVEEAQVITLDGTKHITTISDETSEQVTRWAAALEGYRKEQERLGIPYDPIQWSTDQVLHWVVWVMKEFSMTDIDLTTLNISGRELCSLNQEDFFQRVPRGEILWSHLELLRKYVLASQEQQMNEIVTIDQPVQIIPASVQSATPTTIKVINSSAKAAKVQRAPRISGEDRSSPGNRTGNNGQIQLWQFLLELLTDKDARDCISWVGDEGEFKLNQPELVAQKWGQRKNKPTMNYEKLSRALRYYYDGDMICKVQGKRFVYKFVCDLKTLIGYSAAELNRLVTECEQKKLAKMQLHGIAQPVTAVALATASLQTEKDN
# In short: as §1
# ERG = target: T4, ERG (Homo sapiens, UniProt P11308 1-479); conditions: protein: recombinant; tags: N-terminal GST; dsDNA, one strand shown
# T4 sequence: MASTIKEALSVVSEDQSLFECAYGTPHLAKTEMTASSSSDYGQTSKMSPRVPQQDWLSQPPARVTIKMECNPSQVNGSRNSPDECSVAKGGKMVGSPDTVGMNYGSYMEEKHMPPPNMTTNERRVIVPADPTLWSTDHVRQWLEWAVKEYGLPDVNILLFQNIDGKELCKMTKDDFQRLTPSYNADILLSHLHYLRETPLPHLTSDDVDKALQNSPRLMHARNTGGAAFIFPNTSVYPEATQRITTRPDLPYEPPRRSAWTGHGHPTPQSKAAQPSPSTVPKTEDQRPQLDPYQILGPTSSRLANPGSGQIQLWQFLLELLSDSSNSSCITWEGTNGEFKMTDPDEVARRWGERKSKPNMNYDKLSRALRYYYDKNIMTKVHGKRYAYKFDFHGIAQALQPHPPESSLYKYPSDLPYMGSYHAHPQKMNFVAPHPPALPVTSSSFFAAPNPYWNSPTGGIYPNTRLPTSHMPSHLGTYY
# In short: as §1
# ELF1 = ELF1 (Homo sapiens, UniProt P32519 1-619); conditions: protein: recombinant; tags: N-terminal GST; dsDNA, one strand shown
# In short: as §1
# EHF = target: T5, EHF (Homo sapiens, UniProt Q9NZC4 1-300); conditions: protein: recombinant; tags: N-terminal GST; dsDNA, one strand shown
# T5 sequence: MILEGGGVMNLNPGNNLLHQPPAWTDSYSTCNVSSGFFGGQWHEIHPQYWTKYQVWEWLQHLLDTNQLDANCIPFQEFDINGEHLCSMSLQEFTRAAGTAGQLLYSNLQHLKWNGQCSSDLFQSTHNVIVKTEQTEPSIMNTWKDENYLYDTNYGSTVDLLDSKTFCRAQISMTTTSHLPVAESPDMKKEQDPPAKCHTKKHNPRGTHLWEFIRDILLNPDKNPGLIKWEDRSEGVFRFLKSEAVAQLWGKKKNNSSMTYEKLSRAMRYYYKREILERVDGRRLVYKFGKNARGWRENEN
# In short: as §1
# SPI1 = SPI1 (Homo sapiens, UniProt P17947 1-270); conditions: protein: recombinant; tags: N-terminal GST; dsDNA, one strand shown
# In short: as §1
# SPIB = SPIB (Homo sapiens, UniProt Q01892 1-262); conditions: protein: recombinant; tags: N-terminal GST; dsDNA, one strand shown
# In short: as §1
# ELK3 = target: T6, ELK3 (Homo sapiens, UniProt P41970 1-407); conditions: protein: recombinant; tags: N-terminal GST; dsDNA, one strand shown
# T6 sequence: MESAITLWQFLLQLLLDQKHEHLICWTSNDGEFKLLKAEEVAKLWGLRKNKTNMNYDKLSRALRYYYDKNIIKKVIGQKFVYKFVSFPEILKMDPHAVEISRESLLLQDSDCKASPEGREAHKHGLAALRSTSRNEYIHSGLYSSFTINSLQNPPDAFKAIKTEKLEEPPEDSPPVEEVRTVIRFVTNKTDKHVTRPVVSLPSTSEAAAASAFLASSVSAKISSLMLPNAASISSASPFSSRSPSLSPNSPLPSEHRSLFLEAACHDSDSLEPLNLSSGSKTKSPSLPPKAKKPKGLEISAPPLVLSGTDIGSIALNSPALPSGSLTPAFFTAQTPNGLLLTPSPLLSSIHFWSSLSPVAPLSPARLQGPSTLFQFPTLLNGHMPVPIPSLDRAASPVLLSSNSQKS
# In short: as §1
# FEV = target: T7, FEV (Homo sapiens, UniProt Q99581 1-238); conditions: protein: recombinant; tags: N-terminal GST; dsDNA, one strand shown
# T7 sequence: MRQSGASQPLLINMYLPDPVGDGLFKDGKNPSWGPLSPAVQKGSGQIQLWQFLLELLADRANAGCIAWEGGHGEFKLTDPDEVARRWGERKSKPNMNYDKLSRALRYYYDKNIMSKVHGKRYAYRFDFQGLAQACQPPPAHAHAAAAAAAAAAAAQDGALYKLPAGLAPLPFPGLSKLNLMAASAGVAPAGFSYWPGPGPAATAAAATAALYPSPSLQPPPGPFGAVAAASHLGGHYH
# In short: as §1
# ETV5 = ETV5 (Homo sapiens, UniProt P41161 1-510); conditions: protein: recombinant; tags: N-terminal GST; dsDNA, one strand shown
# In short: as §1
# HSF1 = HSF1 (Homo sapiens, UniProt Q00613 1-529); conditions: protein: recombinant; tags: N-terminal GST; chain copies: 3; dsDNA, one strand shown
# In short: as §1
# SPIC = target: T8, SPIC (Homo sapiens, UniProt Q8N5J4 1-248); conditions: protein: recombinant; tags: N-terminal GST; dsDNA, one strand shown
# T8 sequence: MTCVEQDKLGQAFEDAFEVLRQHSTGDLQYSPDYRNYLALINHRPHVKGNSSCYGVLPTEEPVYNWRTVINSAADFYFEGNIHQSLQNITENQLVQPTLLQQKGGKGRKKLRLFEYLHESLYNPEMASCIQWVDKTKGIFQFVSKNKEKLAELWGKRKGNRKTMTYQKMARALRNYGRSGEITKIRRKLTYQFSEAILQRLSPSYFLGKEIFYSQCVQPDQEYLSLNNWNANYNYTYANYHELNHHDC
# In short: as §1
# ELF4 = ELF4 (Homo sapiens, UniProt Q99607 1-663); conditions: protein: recombinant; tags: N-terminal GST; dsDNA, one strand shown
# In short: as §1
# ELK4 = target: T9, ELK4 (Homo sapiens, UniProt P28324-2 1-405); conditions: protein: recombinant; tags: N-terminal GST; dsDNA, one strand shown
# T9 sequence: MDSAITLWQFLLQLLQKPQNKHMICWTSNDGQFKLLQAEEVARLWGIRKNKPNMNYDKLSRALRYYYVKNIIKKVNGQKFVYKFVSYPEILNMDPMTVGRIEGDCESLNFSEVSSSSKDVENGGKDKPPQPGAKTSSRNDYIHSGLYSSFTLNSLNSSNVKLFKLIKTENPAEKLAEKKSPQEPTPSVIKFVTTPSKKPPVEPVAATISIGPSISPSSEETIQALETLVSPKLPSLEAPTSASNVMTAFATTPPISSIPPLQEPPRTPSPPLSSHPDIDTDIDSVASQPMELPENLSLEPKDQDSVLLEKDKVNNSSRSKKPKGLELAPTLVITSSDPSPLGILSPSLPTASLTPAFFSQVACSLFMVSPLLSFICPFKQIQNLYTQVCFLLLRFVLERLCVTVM
# In short: as §1
# ETV2 = target: T10, ETV2 (Homo sapiens, UniProt O00321 1-342); conditions: protein: recombinant; tags: N-terminal GST; dsDNA, one strand shown
# T10 sequence: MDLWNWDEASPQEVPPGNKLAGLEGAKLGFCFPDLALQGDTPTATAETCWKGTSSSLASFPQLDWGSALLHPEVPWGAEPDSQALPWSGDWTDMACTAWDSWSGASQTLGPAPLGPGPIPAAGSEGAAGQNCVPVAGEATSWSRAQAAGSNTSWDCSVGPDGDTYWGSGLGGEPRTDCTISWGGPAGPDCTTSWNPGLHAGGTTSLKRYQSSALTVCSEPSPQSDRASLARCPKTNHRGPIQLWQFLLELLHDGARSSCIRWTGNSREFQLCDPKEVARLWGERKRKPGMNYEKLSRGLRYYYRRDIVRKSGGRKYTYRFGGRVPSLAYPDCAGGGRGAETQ
# In short: as §1
# ELF3 = target: T11, ELF3 (Homo sapiens, UniProt P78545 1-371); conditions: protein: recombinant; tags: N-terminal GST; dsDNA, one strand shown
# T11 sequence: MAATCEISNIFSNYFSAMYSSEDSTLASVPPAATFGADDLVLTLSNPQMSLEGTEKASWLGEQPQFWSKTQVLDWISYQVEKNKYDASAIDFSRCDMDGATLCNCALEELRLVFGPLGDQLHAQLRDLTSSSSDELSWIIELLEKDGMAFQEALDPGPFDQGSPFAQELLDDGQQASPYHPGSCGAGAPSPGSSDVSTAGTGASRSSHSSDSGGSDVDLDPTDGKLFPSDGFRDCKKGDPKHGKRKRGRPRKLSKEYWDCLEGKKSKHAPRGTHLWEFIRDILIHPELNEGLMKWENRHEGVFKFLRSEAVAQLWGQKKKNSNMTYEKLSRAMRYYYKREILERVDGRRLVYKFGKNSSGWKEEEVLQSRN
# In short: as §1
# CRX = CRX (Homo sapiens, UniProt O43186 1-299); conditions: protein: recombinant; tags: N-terminal GST; dsDNA, one strand shown
# In short: as §1
# ETV1 = ETV1 (Homo sapiens, UniProt P50549 1-477); conditions: protein: recombinant; tags: N-terminal GST; dsDNA, one strand shown
# In short: as §1
# ELF4, sequence (Q99607 whole entry): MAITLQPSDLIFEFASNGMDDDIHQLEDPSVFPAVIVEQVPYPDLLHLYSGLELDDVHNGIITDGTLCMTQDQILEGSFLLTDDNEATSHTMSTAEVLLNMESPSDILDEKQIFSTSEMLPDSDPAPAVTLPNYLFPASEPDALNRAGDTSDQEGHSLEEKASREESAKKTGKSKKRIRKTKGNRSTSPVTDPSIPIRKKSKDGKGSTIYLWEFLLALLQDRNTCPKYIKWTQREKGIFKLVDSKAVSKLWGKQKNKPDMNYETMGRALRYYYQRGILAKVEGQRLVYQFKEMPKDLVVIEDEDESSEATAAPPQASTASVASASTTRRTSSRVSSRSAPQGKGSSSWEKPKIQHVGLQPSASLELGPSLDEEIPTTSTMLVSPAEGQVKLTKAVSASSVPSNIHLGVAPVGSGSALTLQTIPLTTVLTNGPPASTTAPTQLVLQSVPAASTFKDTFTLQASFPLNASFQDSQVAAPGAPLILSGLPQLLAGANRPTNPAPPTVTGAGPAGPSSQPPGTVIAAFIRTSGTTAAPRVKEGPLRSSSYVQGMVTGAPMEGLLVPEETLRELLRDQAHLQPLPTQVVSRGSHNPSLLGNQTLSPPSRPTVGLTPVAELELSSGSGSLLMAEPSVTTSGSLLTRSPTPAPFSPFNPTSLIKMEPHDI
# ELF1, sequence (P32519 whole entry): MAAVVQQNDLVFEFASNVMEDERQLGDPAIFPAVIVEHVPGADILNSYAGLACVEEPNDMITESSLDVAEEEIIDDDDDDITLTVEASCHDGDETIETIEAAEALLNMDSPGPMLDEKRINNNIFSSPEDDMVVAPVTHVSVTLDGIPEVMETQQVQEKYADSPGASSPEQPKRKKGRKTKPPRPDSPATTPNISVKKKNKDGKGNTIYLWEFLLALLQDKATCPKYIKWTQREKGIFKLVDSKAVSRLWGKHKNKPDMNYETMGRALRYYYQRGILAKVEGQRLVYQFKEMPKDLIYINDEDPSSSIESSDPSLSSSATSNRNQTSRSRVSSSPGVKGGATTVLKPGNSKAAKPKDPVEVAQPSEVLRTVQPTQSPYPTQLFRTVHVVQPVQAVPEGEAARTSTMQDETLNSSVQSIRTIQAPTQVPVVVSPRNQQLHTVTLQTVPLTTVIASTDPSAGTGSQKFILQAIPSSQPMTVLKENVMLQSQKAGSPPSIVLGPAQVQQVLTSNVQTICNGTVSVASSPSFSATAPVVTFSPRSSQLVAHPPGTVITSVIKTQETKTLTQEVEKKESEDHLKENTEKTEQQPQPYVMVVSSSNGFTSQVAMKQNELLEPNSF
# HSF1, sequence (Q00613 whole entry): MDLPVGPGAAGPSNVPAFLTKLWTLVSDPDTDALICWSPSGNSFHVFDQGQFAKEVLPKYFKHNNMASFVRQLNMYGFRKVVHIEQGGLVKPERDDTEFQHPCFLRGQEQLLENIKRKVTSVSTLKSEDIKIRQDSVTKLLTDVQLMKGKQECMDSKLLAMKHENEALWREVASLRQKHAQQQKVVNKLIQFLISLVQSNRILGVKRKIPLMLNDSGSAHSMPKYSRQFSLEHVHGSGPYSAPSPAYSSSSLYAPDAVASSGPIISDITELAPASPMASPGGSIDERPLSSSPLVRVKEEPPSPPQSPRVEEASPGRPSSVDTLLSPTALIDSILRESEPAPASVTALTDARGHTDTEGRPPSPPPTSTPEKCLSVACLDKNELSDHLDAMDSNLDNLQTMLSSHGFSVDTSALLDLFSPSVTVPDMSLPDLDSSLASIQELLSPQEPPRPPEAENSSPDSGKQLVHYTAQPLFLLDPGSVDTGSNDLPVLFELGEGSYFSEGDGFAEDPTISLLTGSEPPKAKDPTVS
# ETV1, sequence (P50549 whole entry): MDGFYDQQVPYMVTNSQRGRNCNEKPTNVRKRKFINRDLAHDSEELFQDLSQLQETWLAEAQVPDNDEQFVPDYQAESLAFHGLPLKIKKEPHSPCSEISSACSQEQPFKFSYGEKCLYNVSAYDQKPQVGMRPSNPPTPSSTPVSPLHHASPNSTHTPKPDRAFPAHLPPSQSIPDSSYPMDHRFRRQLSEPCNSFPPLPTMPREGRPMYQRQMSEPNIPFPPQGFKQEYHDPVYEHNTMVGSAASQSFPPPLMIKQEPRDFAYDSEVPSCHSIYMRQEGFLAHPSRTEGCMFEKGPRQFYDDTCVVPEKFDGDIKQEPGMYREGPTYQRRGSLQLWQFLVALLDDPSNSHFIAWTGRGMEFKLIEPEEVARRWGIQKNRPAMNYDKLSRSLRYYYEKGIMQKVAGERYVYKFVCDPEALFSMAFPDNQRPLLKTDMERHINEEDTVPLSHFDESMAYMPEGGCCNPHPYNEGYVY
# ETV5, sequence (P41161 whole entry): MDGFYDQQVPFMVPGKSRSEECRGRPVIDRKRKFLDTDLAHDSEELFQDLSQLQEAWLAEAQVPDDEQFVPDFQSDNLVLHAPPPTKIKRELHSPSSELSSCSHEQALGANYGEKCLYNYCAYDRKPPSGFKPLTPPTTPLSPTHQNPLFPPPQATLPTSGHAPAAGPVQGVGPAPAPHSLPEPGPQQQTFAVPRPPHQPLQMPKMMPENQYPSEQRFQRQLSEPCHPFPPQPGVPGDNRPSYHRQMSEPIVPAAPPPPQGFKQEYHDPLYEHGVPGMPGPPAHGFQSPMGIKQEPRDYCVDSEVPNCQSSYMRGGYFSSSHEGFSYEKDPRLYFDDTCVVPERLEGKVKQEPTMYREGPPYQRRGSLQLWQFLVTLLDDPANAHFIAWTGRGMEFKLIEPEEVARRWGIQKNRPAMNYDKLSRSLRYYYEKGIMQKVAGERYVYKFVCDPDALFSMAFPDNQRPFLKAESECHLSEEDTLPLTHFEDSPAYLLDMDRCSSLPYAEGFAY
# CRX, sequence (O43186 whole entry): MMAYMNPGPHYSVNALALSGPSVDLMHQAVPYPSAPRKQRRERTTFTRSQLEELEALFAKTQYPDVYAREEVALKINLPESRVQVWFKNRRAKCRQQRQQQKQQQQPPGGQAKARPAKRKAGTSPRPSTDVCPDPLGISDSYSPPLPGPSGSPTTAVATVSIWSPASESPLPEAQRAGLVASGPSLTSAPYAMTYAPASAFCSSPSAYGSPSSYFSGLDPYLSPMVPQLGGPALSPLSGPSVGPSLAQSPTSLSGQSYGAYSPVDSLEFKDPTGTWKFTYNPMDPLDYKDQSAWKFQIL
# SPIB, sequence (Q01892 whole entry): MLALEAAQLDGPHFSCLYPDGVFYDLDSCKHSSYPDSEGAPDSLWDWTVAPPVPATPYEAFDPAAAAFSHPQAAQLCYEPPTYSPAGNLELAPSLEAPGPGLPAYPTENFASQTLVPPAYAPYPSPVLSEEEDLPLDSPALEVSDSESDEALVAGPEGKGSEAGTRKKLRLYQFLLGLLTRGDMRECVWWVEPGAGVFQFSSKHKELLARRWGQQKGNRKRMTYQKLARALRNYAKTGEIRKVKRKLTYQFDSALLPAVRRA
sequence,measurement,setting,value
TCCGCA,binding signal,FLI1,"2.2 fold enrichment (6-mer frequency, TF over GST control)"
same,binding signal,ELK1,"2.22 fold enrichment (6-mer frequency, TF over GST control)"
same,binding signal,GABPA,"2.07 fold enrichment (6-mer frequency, TF over GST control)"
same,binding signal,ERG,"2.03 fold enrichment (6-mer frequency, TF over GST control)"
same,binding signal,ELF1,"2.01 fold enrichment (6-mer frequency, TF over GST control)"
same,binding signal,EHF,"2.03 fold enrichment (6-mer frequency, TF over GST control)"
same,binding signal,SPI1,"2.85 fold enrichment (6-mer frequency, TF over GST control)"
same,binding signal,SPIB,"2.18 fold enrichment (6-mer frequency, TF over GST control)"
same,binding signal,ELK3,"2.24 fold enrichment (6-mer frequency, TF over GST control)"
same,binding signal,FEV,"1.91 fold enrichment (6-mer frequency, TF over GST control)"
same,binding signal,ETV5,"2.24 fold enrichment (6-mer frequency, TF over GST control)"
same,binding signal,HSF1,"1.21 fold enrichment (6-mer frequency, TF over GST control)"
same,binding signal,SPIC,"2.46 fold enrichment (6-mer frequency, TF over GST control)"
same,binding signal,ELF4,"1.98 fold enrichment (6-mer frequency, TF over GST control)"
same,binding signal,ELK4,"1.76 fold enrichment (6-mer frequency, TF over GST control)"
same,binding signal,ETV2,"1.98 fold enrichment (6-mer frequency, TF over GST control)"
same,binding signal,ELF3,"2.22 fold enrichment (6-mer frequency, TF over GST control)"
same,binding signal,CRX,"1.35 fold enrichment (6-mer frequency, TF over GST control)"
same,binding signal,ETV1,"2.15 fold enrichment (6-mer frequency, TF over GST control)"
